# Results published in PubChem BioAssay (EPA / NIEHS).
# The source made the active and inactive calls. The calls were made as follows: active = hit-call score of the fitted dose curve at least 0.9, where 1 is the maximum; inactive = score below 0.9.
# Read-out: Phosphatase and tensin (PTEN), PTEN (gene 5728)
# Assay: LTEA_HepaRG_PTEN: Life Technologies and Expression Analysis (LTEA) Assay for Phosphatase and tensin (PTEN) using HepaRG (AID 2283523)
# Conditions: mRNA level, 48 h; actives raise or lower the signal
# Experimental: LTEA_HepaRG is a cell based, multiplexed-readout assay that uses HepaRG, a human liver cell line, with measurements taken at 48 hours after chemical dosing on a 96-well plate.LTEA_HepaRG_PTEN is one of 102 assay component(s) measured in the LTEA HepaRG cell culture assay. It is a marker of Cell proliferation, survival, death.Data from the assay component LTEA_HepaRG_PTEN was analyzed into 1 endpoint. This assay endpoint, LTEA_HepaRG_PTEN, was analyzed with bidirectional fitting relative to DMSO as the negative control and baseline of activity. Using a type of inducible reporter, measures of mRNA induction for gain or loss-of-signal activity can be used to understand regulation of transcription factor activity. To generalize the intended target to other relatable targets, this assay endpoint is annotated to the phosphatase intended target family, where the subfamily is dual-specific phosphatase.
# A total of 1060 chemcials from the ToxCast library were tested in eight-point concentration-response experiments. Cell culture and cytotoxicity assays were conducted at Thermo Fisher Scientific's Custom Services facility (Madison, WI). A single lot of human HepaRG cells (Thermo Fisher Scientific, Frederick, MD) was used for the cell culture experiments. 96-well format collagen type I coated plates of human HepaRG cells were prepared using established methods. Briefly, cryopreserved HepaRG cells were thawed, plated at a density of approximately 100,000 cells/well in HepaRG Thaw, Plate, and General Purpose media (HPRG770, Thermo Fisher Scientific), and incubated for 48 hours. 0.5% DMSO was selected as vehicle control to balance the requisite need of DMSO in HepaRG cultures to maintain differentiation (for example, baseline metabolism, proportions of hepatocytes vs. cholangiocytes), while enabling further hepatic receptor pathway activation (for example, PXR and CAR) in response to chemical exposure. 48 hours after plating, the culture medium was replaced with HepaRG Serum-Free Incudtion Media. Cells were exposed to each test chemical in duplicate and maintained in CO2 incubators for another 48 hours. Chemical plates were thawed to room temperature and 200x concentrations of treatment groups were prepared. 8-point conentration-reponse curves were made with the highest exposure at 100 uM, followed by half-log dilutions, all in 0.5% DMSO. Each test plate contained variouse controls, induction positive controls (1mM phenobarbital), cytotoxicity positive controls ([…] aflatoxin B1), vehicle controls (0.5% DMSO), and total lysis controls (0.5% DMSO). Cell morphology images were taken using an Essen IncuCyte FLR automated microscope, with six 96-well plates imaged in about 24 minutes. Images were captured and exported and JPEG files. Spent culture media was transfered to black-well plates for the LDH assay, and remaining media was sorted at -80 C for later use. Cells were treated with RLT buffer and frozen until shipped for gene expression analysis. Total RNA was isolated from the cell suspension in 75 uL of Buffer RLT (Qiagen, Germantown, MD 20874) by Quintiles/Expression Analysis (Durham, NC) using a custom isolation procedure. Total RNA from each plate well was transferred to a preamplification plate. Fluidigm's 96.96 Dynamic ArrayTM (Fluidigm, Amsterdam, the Netherlands) technology was used for gene expression analyses by quantitative reverse transcription polymerase chain reaction (qRT-PCR, performed by Quintiles/Expression Analysis, Durham, NC)89. Standard TaqManTM Assays (Applied Biosystems/ThermoFisher Scientific, Foster City, CA) were used to assess the expression of 93 genes selected based on their selectivity and sensitivity to important hepatic receptors known to be modulated by environmental chemicals; importance in human hepatocyte functionality; and hepatotoxicity. […]
Structure (SMILES),outcome,AC50
O=C1NS(=O)(=O)c2ccccc21,inactive,–
CN(C)CCOC(c1ccccc1)c1ccccc1,inactive,–
Cc1[nH]nc2c1N=C(c1ccccc1Cl)c1cc([N+](=O)[O-])ccc1N2,inactive,–
CCCCc1oc2ccccc2c1C(=O)c1cc(I)c(OCCN(CC)CC)c(I)c1,inactive,–
CCC(C)c1ccccc1O (stereo not given),inactive,–
CC(=O)Nc1ccc(O)cc1,inactive,–
CS(=O)(=O)c1ccc([C@@H](CC2CCCC2)C(=O)Nc2cnccn2)cc1Cl,inactive,–
CCCCC(CC)C(=O)O (stereo not given),inactive,–
CCCCCCCCCCCCCCC,inactive,–
CN(Cc1cnc2nc(N)nc(N)c2n1)c1ccc(C(=O)N[C@@H](CCC(=O)O)C(=O)O)cc1,inactive,–
OCC(CO)(CBr)CBr,inactive,–
CCCCC=O,inactive,–
O=C(c1ccccc1)c1ccccc1,inactive,–
O=C(CCCN1CCC(O)(c2ccc(Cl)cc2)CC1)c1ccc(F)cc1,inactive,–
N=C(N)c1ccc(OCCCCCOc2ccc(C(=N)N)cc2)cc1,–,29.9 µM (active)
